In the library only some 9.6% were active in any assay of this set; here they are far more common.
DAT uptake mod – changed hDAT dopamine uptake under cocaine IC80, either direction, primary screen, cocaine antagonist project, cell-based, LLC-PK1 hDAT, [14C]-dopamine uptake, MLSMR. Sodium-dependent dopamine transporter (Homo sapiens), Q01959. LLC-PK1 hDAT cells, [14C]-dopamine uptake with cocaine IC80; actives deviate in either direction. B-score at 10 µM. 110,000 tested, 1.3% active. AID 449768, 2010;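 active = Z score or B-score, a plate-position-corrected score, falls beyond the plate's 99.7% confidence bounds, in either direction; inactive = both scores lie inside the 99.7% bounds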;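 also: scored against the spread of the other compound wells on the same plate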
Target sequence (Q01959 whole entry, looked up): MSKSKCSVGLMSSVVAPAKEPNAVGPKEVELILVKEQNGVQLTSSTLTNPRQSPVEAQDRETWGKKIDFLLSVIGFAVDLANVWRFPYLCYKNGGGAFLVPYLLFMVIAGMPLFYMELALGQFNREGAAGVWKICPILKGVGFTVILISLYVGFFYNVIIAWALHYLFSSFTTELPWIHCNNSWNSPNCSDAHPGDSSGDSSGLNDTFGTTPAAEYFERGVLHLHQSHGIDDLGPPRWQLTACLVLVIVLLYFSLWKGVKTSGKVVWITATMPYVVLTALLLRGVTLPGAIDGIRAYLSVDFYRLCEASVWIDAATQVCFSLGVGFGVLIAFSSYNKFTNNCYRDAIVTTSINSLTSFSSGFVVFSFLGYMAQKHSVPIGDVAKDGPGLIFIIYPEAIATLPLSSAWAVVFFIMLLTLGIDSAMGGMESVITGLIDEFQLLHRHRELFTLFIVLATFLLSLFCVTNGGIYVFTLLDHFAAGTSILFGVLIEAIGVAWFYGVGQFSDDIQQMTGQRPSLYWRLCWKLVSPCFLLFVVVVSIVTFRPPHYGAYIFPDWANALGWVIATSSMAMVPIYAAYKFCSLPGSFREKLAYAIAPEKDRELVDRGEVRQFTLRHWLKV
Cav3 T inh – Cav3.2 calcium influx blockers – cell-based, Fluo-4 calcium fluorescence, FDSS, MLSMR library, primary screen. Voltage-dependent T-type calcium channel subunit alpha-1H (Homo sapiens), O95180. Cav3.2-expressing cells; active compounds read low. B-score at 10 µM. 100,000 tested, 4% active;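 active = single-dose well whose peak fluorescence ratio is a statistical outlier from its plate by either plate-standardised score or position-corrected B-score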
PostGolgi yeast – phenotypic screen on post-Golgi transport, primary screen. 98,000 tested, 0.9% active. inhibition, % at 10 µM. AID 739, 2007. post-Golgi transport phenotypic cell assay;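 also: yeast cells grown in 1536-well plates; yeast grown about 18 h at 30C before absorbance read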
PostGolgi ctrl – growth inhibition of yeast control strain, primary screen, counter-screen for post-Golgi transport modulator project. inhibition, % at 10 µM. 98,000 tested, 5% active. AID 738, 2007. efflux-deficient yeast background strain, growth absorbance A615, 16 h
PLAP activator – PLAP enzyme activators, biochemical, luminescence, HTS. Alkaline phosphatase, placental type (Homo sapiens), P05187. purified PLAP enzyme, luminescent substrate read-out; active compounds read high. activation fold at 20 µM. 96,000 tested, 1.2% active; in the data active = activation fold above about 2
* marks the source's active call; other numbers are inactive results; · = no result shown. Rule as the data show it, unless noted: active = inhibition above about 30%; inactive = the rest.

SMILES	DAT uptake mod	Cav3 T inh	PostGolgi yeast	PostGolgi ctrl	PLAP activator
CN1CCN(CC(=O)N(Cc2c(C#N)c3ccccc3n2C)c2ccccc2)CC1	0.57	2.1	1	34*	1.7
CC(=O)Nc1ccc(S(=O)(=O)Nc2nc3ccccc3s2)cc1	0.25	-0.083	1	7	1.2
Cc1ccc(C(=O)NC(=S)NCC2CCCO2)cc1 (stereo not given)	0.35	0.91	-5	-1	0.9
COC(=O)c1cccc(NC(=O)C2COc3ccccc3O2)c1 (stereo not given)	0.6	-1.4	6	39*	0.7
CCOC(=O)NC(Nc1nnc(C)s1)(C(=O)OCC)C(F)(F)F (stereo not given)	-0.06	-0.21	4	-13	1
N#CC1=C(N)c2ccccc2CC12CCCCC2	0.057	-2.2	1	39*	0.5
O=C(c1ccccc1C(=O)N1CCN(c2ccccc2)CC1)N1CCN(c2ccccc2)CC1	1.5	-0.72	8	9	1.3
O=C(CN1CCN(CC(=O)Nc2ccccc2Cl)CC1)Nc1ccc2c(c1)OCCO2	-0.0088	-0.22	-1	-3	1.3
Cc1nc(NC(=O)c2ccccc2)sc1-c1csc(Nc2ccc(F)cc2)n1	0.16	0.72	33*	-3	1
CCOC(=O)C1=C(N)OC2=C(C(=O)CC(C)(C)C2)C1c1ccoc1 (stereo not given)	-0.42	-0.85	-3	0	1.1
CCCCn1c2nc3ccccc3nc2c2c(=O)n(C(C)CC)cnc21 (stereo not given)	0.76	0.092	37*	23	1.1
CCCNC(=O)C1CCN(S(=O)(=O)c2ccc(Br)cc2)CC1	0.32	0.34	·	·	·
CCCNC(=O)CSc1nnc(C)s1	-0.21	0.34	24	-3	0.8
COC(=O)c1c(C)oc2ccc(N(C(=O)c3ccncc3)S(=O)(=O)c3ccccc3)cc12	0.85	-4.1*	0	16	1.4
Cc1ccc(NC(=O)CSc2nnc(-c3cnccn3)n2-c2ccccc2)cc1	-0.52	0.81	-5	8	1
CCCOc1ccc(-c2nc(OCC)c3ccccc3n2)cc1	0.56	0.058	-7	8	0.9
O=C(c1cc(-c2ccc(O)cc2)on1)N1CCc2ccccc2C1	-0.82	-6.2*	5	28	1.3
On1c(-c2ccccc2)nc2ccc(Cl)cc21	0.56	0.55	0	11	0.9
Cc1ccc(O)c(C2=NNC(O)(C(F)(F)F)C2)c1 (stereo not given)	0.036	1.7	-6	17	2.2*
S=c1[nH]nc(Cc2ccccc2)n1Cc1ccco1	0.69	-0.041	0	23	2.1*
O=C1NC[C@H](c2ccccc2)N(CCc2cccc3ccccc23)C1=O	0.42	-0.14	·	·	·
Cc1ccc(C(=O)NCCSc2c(C)[nH]c3ccccc23)cc1[N+](=O)[O-]	-0.32	-6.9*	·	·	·
Cc1cc(C)n(CCCNC(=O)c2ccc(S(=O)(=O)NCc3ccco3)cc2)n1	0.54	·	-7	5	1.2
CCC1S/C(=C(\C#N)C(=O)NCc2ccco2)N(c2ccc(Br)cc2)C1=O (stereo not given)	0.32	-5.4*	-1	7	1.4
CCOc1ccc2[nH]c(=O)c(CN(Cc3cccs3)Cc3nnnn3C(C)(C)C)cc2c1	0.62	-1.8	0	-1	0.9
SMILES	DAT uptake mod	Cav3 T inh	PostGolgi yeast	PostGolgi ctrl	PLAP activator
CC(=O)Nc1cccc(-c2nnc(SCc3ccccc3C#N)n2C)c1	-0.46	1.9	-1	0	0.8
N#Cc1cn(-c2ccccc2)nc1-c1cc2ccccc2oc1=O	0.43	0.085	36*	-2	0.8
Cc1cc(NC(=O)CSc2nc(-c3ccc(Cl)cc3)cs2)no1	-0.27	1.1	·	·	·
O=S(=O)(Nc1ccc(O)c(CN2CCCCC2)c1)c1ccccc1	1.6*	-0.33	-7	4	1.2
O=C(NCCNC(=O)c1cc(OCC(F)(F)F)ccc1OCC(F)(F)F)Nc1ccc(Cl)cc1	0.52	-4.1*	-8	2	0.9
CC(C)OC(=O)NCCOC(=O)Nc1ccc(Cl)c(Cl)c1	1.5	-7*	·	·	·
O=C(c1ccco1)N1CCN(C(=O)c2ccc(COc3ccc4c(c3)CCC4)o2)CC1	3.7*	-3.5	5	10	1.2
CCN1CCN(CC(=O)NC2CCCCC2)C(=O)C1=O	-0.49	0.027	0	10	·
Cc1ccccc1Cn1nc(C)c(NC(=O)c2noc3c2CC(C(C)(C)C)CC3)c1C (stereo not given)	0.22	-4.7*	4	17	1.3
CCC/C=C(\CCC)C(NC(=O)CCc1ccccc1)c1ccc(C(F)(F)F)cc1 (stereo not given)	-1	-0.9	·	·	·
CCCn1c(=S)[nH]c2cc(C(=O)N3CCc4ccccc43)ccc2c1=O	-0.97	0.15	-2	103*	1.1
CC1=CCC(C(=O)O)(C(=O)N/N=C/c2cccs2)C(c2ccc(F)cc2)C1 (stereo not given)	0.039	-0.21	-5	5	1.3
Cn1c(NC(=O)c2cccnc2)nc2ccccc21	0.59	-0.59	-7	13	2*
N#Cc1ccc(C2=NC(C(F)(F)F)(C(F)(F)F)c3c(n(Cc4ccco4)c(=O)[nH]c3=O)N2)cc1	-1.8	-5.9*	-4	7	1.1
C=C(C)C(=O)OC1(C(F)(F)F)Oc2cc(C)ccc2NC1=O (stereo not given)	0.031	0.026	-7	29	1.1
Cc1nn(C(=O)c2cccc([N+](=O)[O-])c2)c(C)c1Sc1ccccc1	0.35	-0.93	2	11	1.2
COc1ccc(CN2C(=O)CS(=O)CC2=O)cc1OC	-0.6	-0.13	19	1	1
O=C(NC1CCCCC1)c1ccc(S(=O)(=O)NCc2cccnc2)cc1	0.21	0.51	8	-7	0.9
COc1ccc(-n2c(=O)c3ccccc3n(CC(=O)NC3CCCCC3)c2=O)c(OC)c1	0.25	0.37	-1	7	1
COc1ccc(S(=O)(=O)Nc2ccc(C(F)(F)F)cc2)cc1OC	0.83	-4.8*	3	11	1.1
CN1CCN(c2ccc(Cl)cc2NC(=O)C2COc3ccccc3O2)CC1 (stereo not given)	0.72	-4.5*	-3	30*	1.5
O=C(CCSc1nc(-c2ccc3c(c2)OCO3)cc(C(F)(F)F)n1)NCc1ccco1	-1.1	-0.082	-1	13	0.9
O=C(COC(=O)c1cc(S(=O)(=O)N2CCc3ccccc3C2)ccc1Cl)NCc1ccco1	-0.28	-3.5	-4	11	1.1
CCOC(=O)c1c(NC(=O)CSc2nc3cccnc3n2C)sc(C(C)=O)c1C	-0.066	-1.4	-2	37*	0.9
CCCCc1c(C)c(C#N)c2[nH]c3ccccc3n2c1=O	-1.7	0.99	6	36*	0.8
COc1cccc(-c2cc(C(F)(F)F)nc(-n3cc(Cl)cn3)n2)c1	-0.88	-1.2	17	10	0.9

Assay outcomes as filed in PubChem BioAssay.
